# Source: PubChem BioAssay
# MLL CXXC-DNA inh – qHTS Fluorescence Polarization Assay for Inhibitors of MLL CXXC domain - DNA interaction; Histone-lysine N-methyltransferase 2A (Homo sapiens), Q03164; MLL-CXXC / FITC-HOXA9 DNA fluorescence polarization; 290,000 tested, 0.037% active; Potency, µM (highest dose often 115 µM), for the others: at the highest dose activity change, negative = inhibition, hits mostly inhibitors; active = well fitted inhibition curve with a large enough effect in the polarisation, with a control signal flat, not every such curve was filed as active; inconclusive = small, poorly fitted or top-dose-only effect, or effect the other way, or a change in a side signal; inactive = no such curve, though single readings can be large or run the other way; the % refers to the polarisation; note: potency is the fitted concentration of half-maximal effect
#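 Fluorescence polarization: 7 uM MLL-CXXC (stock) preincubated 5 min with compounds, then 50 nM fluorescein-HOX-A9 DNA (stock) added; 30 min ambient. Buffer 50 mM Tris-HCl pH 7.5, 50 mM NaCl, 1 mM DTT, 0.05% BSA.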
# TexasRed fluor – Total Fluorescence Counterscreen for Inhibitors of the Interaction of Thyroid Hormone Receptor and Steroid Receptor Coregulator 2; TRb/SRC2 Texas Red total fluorescence interference; Potency, µM (top dose mostly 106 µM), without a hit: top-dose fluorescence change, negative = quenching; 280,000 tested, 0.29% active; active = well fitted curve in either direction with a large enough effect; inconclusive = small, poorly fitted or top-dose-only effect; note: potency is the fitted concentration of half-maximal effect; % is set by controls: 0 for no effect and ±100 for the full control effect
#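 Human TRb ligand-binding domain at 0.6 uM with 20 nM Texas Red SRC2 peptide in Tris buffer containing 1 uM T3 and 5% DMSO, incubated with compound 5 h at ambient temperature. Total fluorescence (555/632 nm) calculated as parallel + 2 × perpendicular.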
# TRb SRC2 PPI – qHTS for Inhibitors of the Interaction of Thyroid Hormone Receptor and Steroid Receptor Coregulator 2; Thyroid hormone receptor beta (Homo sapiens), P10828; TRbeta-SRC2 peptide binding, fluorescence polarization; receptor liganded with 1 µM T3; Potency, µM (highest dose often 106 µM), without a hit: top-dose activity change, negative = inhibition, usual class: inhibitors; 280,000 tested, 0.065% active; AID 1469, 2008; active = well fitted inhibition curve with a large enough effect; inconclusive = small, poorly fitted or top-dose-only effect, or effect the other way;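 note: potency is the fitted concentration of half-maximal effect; plate controls were bound peptide for no effect and peptide without receptor for full effect; nearly all actives have a fitted effect of over 50% in size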
# Target sequence (P10828 whole entry, looked up): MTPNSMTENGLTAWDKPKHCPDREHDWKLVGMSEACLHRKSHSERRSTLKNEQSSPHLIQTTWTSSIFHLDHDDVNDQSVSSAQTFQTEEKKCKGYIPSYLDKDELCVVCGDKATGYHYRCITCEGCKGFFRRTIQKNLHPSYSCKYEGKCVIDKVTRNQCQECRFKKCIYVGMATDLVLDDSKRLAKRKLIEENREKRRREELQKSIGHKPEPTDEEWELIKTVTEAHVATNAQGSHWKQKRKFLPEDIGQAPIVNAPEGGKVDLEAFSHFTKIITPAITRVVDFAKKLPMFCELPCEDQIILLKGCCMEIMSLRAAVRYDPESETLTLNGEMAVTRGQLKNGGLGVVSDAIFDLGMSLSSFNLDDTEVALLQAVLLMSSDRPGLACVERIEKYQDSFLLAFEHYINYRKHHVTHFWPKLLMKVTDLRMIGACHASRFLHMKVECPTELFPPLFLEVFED
#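 Compounds were added to 0.6 uM TRb ligand-binding domain and 20 nM Texas Red-labeled SRC2 peptide in Tris buffer containing 1 uM T3, incubated 5 hr at ambient temperature, then read by fluorescence polarization.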
# Menin-MLL FL inh – qHTS Assay for Inhibitors Targeting the Menin-MLL Interaction in MLL Related Leukemias: Competition With Fluorescein Labeled MLL-derived Peptide; Fluorescence polarization, fluorescein-MLL peptide displacement from menin; FP activity change, % at 61.4 µM; 290,000 tested, under 10 active; AID 1766, 2009; active = well fitted curve in the direction sought with a large enough effect in the polarisation, not every such curve was filed as active; inconclusive = small, poorly fitted or top-dose-only effect, or effect the other way, or a change in a side signal; inactive = no such curve, though single readings can be large or run the other way; the % refers to the polarisation; note: % of control where 0% means no effect
# Menin-MLL TR inh – qHTS Assay for Inhibitors Targeting the Menin-MLL Interaction in MLL Related Leukemias: Competition With Texas Red Labeled MLL-derived Mutant Peptide | O00255 | Menin + Texas Red MLL mutant peptide, fluorescence polarization | Potency, µM (doses to about 61.6 µM), without a hit: at the top dose FP activity change, negative = inhibition, most hits filed as inhibitors | 270,000 tested, 0.23% active; active = well fitted inhibition curve with a large enough effect in the polarisation, with a control signal flat, not every such curve was filed as active; inconclusive = small, poorly fitted or top-dose-only effect, or effect the other way, or a change in a side signal; inactive = no such curve, though single readings can be large or run the other way; the % refers to the polarisation; note: potency is the fitted concentration of half-maximal effect; % of control where 0% means no effect
# RGS12 GoLoco inh – qHTS Assay for Inhibitors of RGS12 GoLoco Motif Activity (Red Fluorophore) | Guanine nucleotide-binding protein G(i) subunit alpha-1 (Homo sapiens), P63096 | Potency, µM (series often up to 61.6 µM), for the others: top-dose activity, negative = inhibition, hits mostly inhibitors | AID 880, 2007 | 230,000 tested, 0.44% active | Gai1:RGS12 GoLoco peptide FP, rhodamine, 10 min; active = well fitted inhibition curve with a large enough effect, not every such curve was filed as active; inactive = no such curve, though single readings can be large or run the other way; note: potency is the fitted concentration of half-maximal effect; % is set by controls: 0 for no effect and ±100 for the full control effect; nearly all actives have a fitted effect of over 30% in size
# Target sequence (P63096 whole entry, looked up): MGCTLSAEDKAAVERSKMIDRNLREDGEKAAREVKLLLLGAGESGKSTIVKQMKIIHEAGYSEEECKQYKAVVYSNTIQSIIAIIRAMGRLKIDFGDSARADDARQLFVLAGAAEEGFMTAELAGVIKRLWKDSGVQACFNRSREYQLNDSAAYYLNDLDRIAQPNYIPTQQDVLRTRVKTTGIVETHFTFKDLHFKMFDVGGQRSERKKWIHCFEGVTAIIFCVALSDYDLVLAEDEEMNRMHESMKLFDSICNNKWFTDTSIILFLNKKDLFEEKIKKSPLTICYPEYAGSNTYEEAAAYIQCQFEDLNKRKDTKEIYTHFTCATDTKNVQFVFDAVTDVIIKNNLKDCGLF
# An asterisk follows results filed as active; u = inconclusive; x = not tested or not shown; ! = a repeat was not active; [ ] = remark or other dose. The list is not random: actives were taken first. Their share in the collection is about 0.5%.
SMILES,MLL CXXC-DNA inh,TexasRed fluor,TRb SRC2 PPI,Menin-MLL FL inh,Menin-MLL TR inh,RGS12 GoLoco inh
O=C1c2ccccc2-c2onc3ccc(NCc4ccco4)c1c23,u,44.7µM*[fluorescent],35.5µM*,u,u,11.2µM*
Cc1cc(C)cc(N=C2NC(=O)/C(=C/c3cccs3)S2)c1,9.4%,-7.4%,0.2%,12.1,1.3%,1.78µM*
COc1ccc(C(=O)NCCn2cc(SCc3cccc(F)c3)c3ccccc32)cc1OC,x,-18.8%,8.0%,x,x,x
Cc1ccc(N(C)C(=O)CC(C)S(=O)(=O)c2ccc3c(c2)NC(=O)CO3)cc1 (centres undefined),-2.8%,12.6µM*[quencher],-10.4%,x,x,x
c1ccc2cc3ccccc3cc2c1,x,-5.4%[201 µM],-1.8%[201 µM],x,x,x
O=C(Nc1nc2c(s1)CN(Cc1ccccc1)CC2)c1cccc(S(=O)(=O)N2CCc3ccccc32)c1,u,3.6%,7.7%,u,7.08µM*,76.9%
Oc1nc(Nc2ccc(F)cc2)sc1/C=C1\C=Nc2ccccc21,24.0%,-9.6%,12.9%,24.9,x,44.6%
CCOc1ccc(CCNC(=O)c2nc(-c3cccc(F)c3)n3c2CCCCC3)cc1OCC,x,63.1µM*[quencher],-26.8%,x,x,x
O=C(CCCOc1ccc(Cl)cc1Cl)N/N=C/c1ccccc1O,11.5%,31.6µM*[quencher],-15.9%[53 µM],5.5,-9.9%,-6.3%
C=CCOc1c(Cl)cc(CNc2ccc(N(C)C)cc2)cc1OC,18.0%,-1.8%,9.2%,u,u,22.4µM*
CCCN(c1ccccc1CC)S(=O)(=O)c1ccc2c(c1)CC(C)N2C(=O)C1CC1 (centres undefined),x,-2.1%,-1.6%,x,x,x
COC(=O)c1cc2sc(Cl)cc2n1Cc1nc(-c2ccccc2F)oc1C,x,25.1µM*[quencher],-14.9%,x,x,x
CCN(c1cccc(C)c1)S(=O)(=O)c1nnc(NC(=O)c2ccccc2Cl)s1,x,5.4%,0.2%,x,x,x
Oc1ccc(/C=N/N=C/c2ccc(O)c(O)c2)cc1O,-5.5%,x,x,1.6,9.3%,x
CCCNC(=O)Cn1c(=O)/c(=C\c2ccc(-c3ccc([N+](=O)[O-])cc3)o2)s/c1=C\C(=O)C(C)(C)C,1.5%,-1.3%[53 µM],3.3%[53 µM],u,17.8µM*,33.1%
CCn1cc(C(=O)NCCc2ccc(OC)c(OC)c2)c(=O)c2cc(S(=O)(=O)N3CCOCC3)ccc21,8.2%,-2.7%,-1.1%,-0.2,15.8µM*,x
CC(=O)/C(=N\Nc1ccc(Cl)cc1)Sc1nnc(-c2ccccc2)n1-c1ccccc1,9.7%,2.2%,-8.1%,2.7,-11.8%,10.1%
CCNc1ccc2noc3c2c1C(=O)c1ccccc1-3,u,44.7µM*[fluorescent],14.1µM*,u,u,3.98µM*
O=C1/C(=C/c2cccs2)Cc2ccccc21,7.4%,-7.7%,-0.5%,8.6,25.7%,x
CCCCCCCC(=O)Oc1c(Br)cc(C#N)cc1Br,x,1.6%[201 µM],3.8%[201 µM],x,x,x
CC(=O)c1c(C)c([N+](=O)[O-])c(C(C)(C)C)c([N+](=O)[O-])c1C,x,-2.3%[201 µM],9.8%[201 µM],x,x,x
N#Cc1sc2nc(-c3cccs3)cc(-c3ccccc3)c2c1N,16.6%,-4.3%,-10.6%,u,12.6µM*,29.0%
COc1cc2c(cc1/C=C/C(=O)O)OC(C)C2 (centres undefined),-10.0%,-1.2%,1.0%,6.3,16.4%,-0.2%
CC(C)(O)C1Cc2cc(/C=C/C(=O)O)c(O)cc2O1 (centres undefined),2.7%,-4.9%,1.1%,2.9,4.3%,28.2µM*
OC1CCC(C2CCCCC2)CC1 (centres undefined),x,-10.4%[201 µM],-1.4%[201 µM],x,x,x
SMILES,MLL CXXC-DNA inh,TexasRed fluor,TRb SRC2 PPI,Menin-MLL FL inh,Menin-MLL TR inh,RGS12 GoLoco inh
CCCOc1ccc(C(=O)CCN2CCCCC2)cc1,26.8%,1.6%,39.8µM*,2.0,5.9%,-3.8%
CCOc1c(Cl)cc(Cl)cc1CNCCSc1nnnn1C,x,8.91µM*[quencher],-7.9%,x,x,x
COc1ccc(NCc2cc(=O)[nH]c3ccccc23)cc1,21.5%,x,x,-21.2,39.8µM*,x
CCOc1ccc(NCc2cccn2-c2nnc(N3CCC(C(=O)NCCc4ccc(OC)c(OC)c4)CC3)s2)cc1,x,35.5µM*[quencher],-8.1%,x,x,x
Cc1ccccc1-n1c(SCC(=O)c2cc(C)n(C)c2C)nnc1-c1cccnc1,12.6%,0.4%,9.0%,2.9,-11.6%,48.7%
CC1OC2(C)OC(=N)C1(C#N)C(C#N)(C#N)C2c1ccccc1 (centres undefined),-7.4%,3.7%,4.6%,2.5,-1.5%,-15.0%
CC1=CC(=O)c2c(O)ccc(O)c2C1=O,31.6µM*,22.4µM*[quencher],-22.7%,u,u,25.1µM*
Brc1ccc(C2Nc3cccc4cccc(c34)N2)o1,-8.5%,2.82µM*[quencher],24.3%,u,u,-26.9%
O=C(O)c1cc(N=Nc2ccc(-c3ccc(N=Nc4ccc(O)c(C(=O)O)c4)cc3)cc2)ccc1O,x,28.2µM*[quencher],u,u,u,x
N#Cc1sc2nc(-c3ccccc3)cc(C(F)(F)F)c2c1N,5.7%,0.5%,3.6%,4.1,17.7%,-8.5%
Nc1ncnc2c1ncn2[C@@H]1O[C@H](C(=O)NC2CC2)[C@H](O)[C@H]1O,3.3%,-0.1%,6.6%,3.6,-0.2%,15.8%
CCOc1ccc(-c2cc(-c3nc(-c4ccc(OC)c(OC)c4)no3)[nH]n2)cc1,x,-0.9%,2.8%,x,x,x
COc1cccc(-c2[nH]c3c(c2-c2c(-n4cccc4)n(C)c(=O)[nH]c2=O)c(=O)[nH]c(=O)n3C)c1,x,2.3%,2.2%,x,x,x
COc1cc(NCc2ccc3nc(N)nc(N)c3c2C)cc(OC)c1OC,11.7%,-17.6%,-2.8%,0.2,25.1µM*!,2.3%
CCN(CC)S(=O)(=O)c1ccc(C(=O)NCc2ccc3c(c2)cc(C)n3C)cc1,6.2%,44.7µM*[fluorescent],39.8µM*,-25.2,u,-4.4%
CCOc1ccc(C2=Cc3cc(OC)c(OC)cc3C(=C(Cl)Cl)O2)cc1,9.6%,-19.2%,28.2µM*,1.2,-8.2%,-9.7%
Cc1ccc(Cl)cc1Cl,x,-5.0%[201 µM],-7.7%[201 µM],x,x,x
COc1ccc2c(c1)C(=O)[C@H](OC(=O)Nc1cc(OC)c(OC)c(OC)c1)[C@@H](c1ccc(OC)c(Br)c1)O2,x,-2.7%,1.5%,0.6,-0.1%,-2.9%
OCCOCCOCCOCCO,x,-2.2%[201 µM],1.5%[201 µM],x,x,x
CCOc1ccccc1CNc1ccc(O)cc1,-16.4%,u,28.2µM*,-3.6,28.2µM*,-46.0%
C#CCn1cc(/C=N/NC(=O)COc2cccc3cccnc23)c2ccccc21,22.6%,-2.0%[53 µM],-1.3%[53 µM],5.8,1.5%,0.794µM*
CC(C)CCCCCCCCCCCCCCC(=O)O,x,-1.8%[201 µM],8.9%[201 µM],x,x,x
